Test [1] can be described thus: qHTS assay to identify small molecule agonists of the NFkB signaling pathway - cell viability counter screen (AID 1159515; calls by dose curve; also: series mostly up to about 61 µM; nearly all actives have a fitted effect of over 55% in size). Summed up: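 Viability in NFkB-bla ME-180 cells was measured by CellTiter-Glo luminescence, 30 min room temperature, in wells already treated 5 hr with compounds and read for reporter FRET.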
(In general: In qHTS, concentration-response curves come from the screen itself.)

Test [2] is described as follows: qHTS assay to identify small molecule agonists of the endoplasmic reticulum stress response signaling pathway - cell viability counter screen (AID 1159517; calls by dose curve; also: nearly all actives have a fitted effect of over 50% in size; also: potency is read from the fitted curve at half-maximal effect). Summed up:
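Luminescence readout: CellTiter-Glo, 30 min RT, same wells as the ESRE-bla reporter read. HeLa ESRE-bla, 1,500 cells/well, o/n 37 C; cpd 5 hr 37 C/5% CO2.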

Test [3] addresses Nuclear receptor ROR-gamma (Homo sapiens) (UniProt P51449). Description: qHTS assay to identify small molecule antagonists of the retinoid-related orphan receptor gamma (ROR-gamma) signaling pathway (AID 1159521; also: nearly all actives have a fitted effect of over 50% in size; also: potency is read from the fitted curve at half-maximal effect). Summed up: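 CHO Tet-on RORγ, RORE-luc reporter. Cpd 2 h pre-incubation, then dox hyclate 1 uM final, 16 h, 37 C/5% CO2. ONE-Glo luminescence; decrease = antagonist.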

Test [4] in a line: qHTS assay to identify small molecule agonists of the AP-1 signaling pathway - cell viability counter screen (AID 1159525; calls by dose curve; also: nearly all actives have a fitted effect of over 55% in size; also: potency is read from the fitted curve at half-maximal effect). The method, boiled down: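 ME-180 AP-1-bla, 2500 cells/well, Opti-MEM + 0.5% dialyzed FBS; overnight 37 °C; cpd 15-pt titration, 5 h 37 °C; CellTiter-Glo 30 min RT; luminescence read; normalised to TOAB and DMSO controls.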
Test [5] is described as follows: qHTS assay to identify small molecule agonists of the AP-1 signaling pathway (AID 1159526; calls by dose curve).
The nature of test [6]: qHTS assay to identify small molecule agonists of the vitamin D receptor (VDR) signaling pathway - cell viability counter screen (AID 743224). Also: nearly all actives have a fitted effect of over 50% in size. Also: potency is read from the fitted curve at half-maximal effect. Summed up:
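VDR-bla cell line, quantitative HTS format; 16 h compound incubation (37C, 5% CO2); ATP-based CellTiter-Glo luminescence measured in the reporter assay wells.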

A short description of test [7]: qHTS assay to identify small molecule antagonists of the vitamin D receptor (VDR) signaling pathway - cell viability counter screen (AID 743225). Also: nearly all actives have a fitted effect of over 50% in size. Also: potency is read from the fitted curve at half-maximal effect. Summed up:
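Read-out: CellTiter-Glo luminescence measured 30 min after reagent addition at room temperature. Cells were VDR-bla HEK 293T exposed 16 h at 37C, 5% CO2, to compound with 3 nM final calcitriol agonist.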

Test [8] is described as follows: qHTS assay to identify small molecule antagonists of the retinoid-related orphan receptor gamma (ROR-gamma) signaling pathway - cell viability counter screen (AID 1159520). Also: nearly all actives have a fitted effect of over 50% in size. Also: potency is read from the fitted curve at half-maximal effect. Summed up:
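Tet-on ROR gamma CHO cells (1,000/well) were plated 4 hr, given compounds in DMSO for 2 hr at 37 C, then induced with 1 uM final doxycycline for 16 hr. Viability was read as ATP by CellTiter-Glo luminescence after 30 min.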

In test [9] the target is Retinoic acid receptor RXR-alpha (Homo sapiens) (UniProt P19793). As to the kind of experiment: qHTS assay to identify small molecule agonists of the RXR signaling pathway (AID 1159527; calls by dose curve; also: nearly all actives have a fitted effect of over 35% in size; also: potency is read from the fitted curve at half-maximal effect). The method, boiled down: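 Read-out: beta-lactamase FRET ratio (405 nm excitation, 460 and 530 nm emission) after 2 hr substrate loading at room temperature. Cells were RXR-alpha-UAS-bla HEK 293T treated with compounds for 16 hr in 2% charcoal-stripped FBS medium.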

Test [10] is described as follows: qHTS assay to identify small molecule agonists of the endoplasmic reticulum stress response signaling pathway (AID 1159516; active = well fitted activation curve with a large enough effect in the signal ratio in the repeat runs, not every such curve was filed as active; the % refers to the signal ratio). The method, boiled down: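 ER stress element reporter (bla) in HeLa. 1,500 cells/well, overnight attachment; 5 hr compound; 2 hr RT substrate; dual-emission fluorescence.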

Structures are written as SMILES. Several values for one entry are separate records, joined by “and”; a condition that tells them apart may be missing. Equal entries are not always repeated. Inconclusive results are not listed. Activity calls are given as the source filed them. Unless noted, calls follow the shape of the dose curve; as a rule, active = well fitted curve in the direction sought with a large enough effect in the repeat runs; inconclusive = weak or mixed curves; inactive = no such curve, though single readings can be large; an effect the other way counts as inactive or inconclusive.

Retinoic acid receptor RXR-alpha (Homo sapiens), sequence (P19793 whole entry, looked up): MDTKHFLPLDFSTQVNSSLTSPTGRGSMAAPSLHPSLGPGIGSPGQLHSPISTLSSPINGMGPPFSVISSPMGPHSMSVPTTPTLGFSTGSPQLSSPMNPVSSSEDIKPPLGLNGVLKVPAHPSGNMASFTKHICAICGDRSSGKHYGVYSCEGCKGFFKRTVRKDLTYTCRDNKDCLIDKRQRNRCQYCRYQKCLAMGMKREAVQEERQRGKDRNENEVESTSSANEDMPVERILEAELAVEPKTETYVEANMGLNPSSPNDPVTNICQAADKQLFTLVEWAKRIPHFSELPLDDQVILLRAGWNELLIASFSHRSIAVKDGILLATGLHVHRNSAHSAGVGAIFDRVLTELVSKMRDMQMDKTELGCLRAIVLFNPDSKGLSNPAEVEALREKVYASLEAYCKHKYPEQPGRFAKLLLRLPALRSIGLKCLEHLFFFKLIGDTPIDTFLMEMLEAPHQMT

In the case of `CO/N=C(/C1=NOCCO1)c1ccccc1Oc1ncnc(Oc2ccccc2Cl)c1F`, the Potency entry in test [1], in test [2], in test [4] and in [5] was “inactive” throughout. The Potency in test [3] is 0.968 µM (active).
In the case of `CNC(=O)Oc1cc(C)cc(C(C)C)c1`, the Potency result in [6], in test [7], in [1], in test [2], in test [8] and in [4] was “inactive” in each case. Further, the Potency result in test [5] was “inactive”. Besides, in test [9], the Potency was 11 µM (active).
On to `CCCCn1cc[n+](C)c1.[Cl][Fe-]([Cl])([Cl])[Cl]`, for which the Potency result in [6], in [7], in [1], in test [2], in test [4] and in test [5] was “inactive” in each case. Also, in [9], the Potency result was “inactive”.
On to `CCCCON=O`, for which the Potency result in test [6], in test [10], in test [8], in [4], in test [5] and in test [9] was “inactive” in each case.
For `CCCCN(CCCC)C(=S)[S-].CCCCN(CCCC)C(=S)[S-].[Ni+2]`, the Potency result in test [6], in test [7], in test [10], in test [2], in test [8] and in test [4] was “inactive” throughout. The Potency result in [5] and in test [9] was “inactive” each time.
Turning to `CCC(C)Br` (stereo not drawn), the Potency result in test [6], in test [7], in [10], in [8], in [3] and in [4] was “inactive” throughout. Further, the Potency result in test [5] and in [9] was “inactive” in each case.
Turning to `CC(C)[C@@H](Nc1ccc(C(F)(F)F)cc1Cl)C(=O)OC(C#N)c1cccc(Oc2ccccc2)c1` (stereo partly drawn), the Potency entry in [6], in test [7], in [2], in test [8], in [3] and in test [4] was “inactive” throughout.
With `CC(Cc1ccc2c(c1)OCO2)NO` (stereo not drawn), the Potency result in test [6], in test [7], in test [8], in test [4] and in test [5] was “inactive” in each case.
Regarding `CCCCc1ccccc1`, the Potency result in test [6], in test [7], in [2], in test [3] and in test [4] was “inactive” in each case.
Take `S=C=NCCc1ccccc1`: the Potency result in test [6], in [10] and in test [4] was “inactive” each time.
In the case of `O.O.O.O.O.O.O.O=S(=O)([O-])[O-].[Co+2]`, the Potency result in test [6], in test [7], in [10], in [2], in test [4] and in test [5] was “inactive” each time.
Regarding `O=C(NC(=O)c1ccccc1Cl)Nc1ccc(OC(F)(F)F)cc1`, the Potency result in test [6], in test [7], in test [2], in test [8], in [3] and in test [4] was “inactive” each time. For the same compound, the Potency entry in [5] was “inactive”.
In the case of `CNC(=O)/C=C(\C)OP(=O)(OC)OC`, the Potency entry in [6], in [7], in [2], in [8], in [4] and in test [5] was “inactive” in each case.
Regarding `CC(C)=CCN1CC[C@@]2(C)c3cc(O)ccc3C[C@@H]1[C@@H]2C`, the Potency result in [6], in test [7], in test [10], in test [2], in test [8] and in test [4] was “inactive” each time. For the same compound, the Potency result in [5] is “inactive”.
Take `CCN1CCC2(CC1)COc1cc3c(cc12)N(C(=O)c1ccc(-c2ccc(-c4nnc(C)o4)cc2C)cc1)CC3`: the Potency in test [6] is 35.9 µM (active); in [7], 20.2 µM (active); in test [2] it was 50.7 µM (active); in [8], 28.3 µM (active); in test [3] it was 2 µM (active); in [4] it was 45.2 µM (active).
In the case of `CC1=C2C[C@H]3[C@@H](CC=C4C[C@@H](O)CC[C@@]43C)[C@@H]2CC[C@]12O[C@@H]1C[C@H](C)CN[C@H]1[C@H]2C`, the Potency entry in test [6], in test [7], in test [2], in test [8] and in test [4] was “inactive” each time. The Potency in test [3] was 8.41 µM (active).
Turning to `Brc1cccc(-c2ccccc2)c1`, the Potency entry in [6], in test [2], in test [8], in test [3], in [4] and in test [5] was “inactive” in each case.
On to `COP(=O)(OC)Oc1ccc([N+](=O)[O-])cc1`, for which the Potency result in test [6], in [7], in test [2], in test [8], in test [3] and in test [4] was “inactive” in each case. For the same compound, the Potency entry in test [5] is “inactive”.
Turning to `CCOP(=O)(OCC)Oc1nc(Cl)c(Cl)cc1Cl`, the results for the Potency in [6] and in test [3] were 4.34 µM (active) and 48.3 µM (active), respectively. In addition, the Potency result in test [2] and in test [4] was “inactive” in each case.
Consider `Fc1ccc(C(OCCN2CCN(CCCc3ccccc3)CC2)c2ccc(F)cc2)cc1`, for which the Potency in [6] was 29.8 µM (active); in [7], 21.3 µM (active); in test [2] it was 26.8 µM (active); in test [8], 29.8 µM (active); in test [3] it was 13.3 µM (active); in test [4] it was 21.3 µM (active).
Regarding `CC(Cl)CCl` (stereo not drawn), the Potency result in test [6], in test [7], in [10], in test [2], in test [8] and in test [4] was “inactive” each time. In addition, the Potency entry in test [5] and in test [9] was “inactive” each time.
On to `O=[N+]([O-])[O-].[Tl+]`, for which the Potency result in [7], in test [2], in test [8], in test [4], in test [5] and in test [9] was “inactive” throughout.
Regarding `[C-]1=CC=CC1.[Cl][Zr+2][Cl].c1cc[cH-]c1`, the Potency result in test [6], in [7], in test [10], in [2], in test [3] and in [4] was “inactive” throughout. Besides, the Potency result in test [5] is “inactive”.
For the compound `O=C(N[C@@H]1N=C(c2ccccc2F)c2cccc3c2N(CC3)C1=O)c1cc2ccccc2[nH]1`, the Potency result in [6], in [7], in [2], in [3], in test [4] and in [9] was “inactive” each time.
Consider `CC(Cc1ccc(O)cc1)NCC(O)c1cc(O)cc(O)c1` (stereo not drawn), for which the Potency result in test [6], in test [10], in test [2], in test [8], in [3] and in [4] was “inactive” throughout.
For `CC(C)c1c(CN(C)C(C)Cc2ccccc2)n(C)n(-c2ccccc2)c1=O` (stereo not drawn), the Potency result in test [6], in [7], in test [10], in test [2], in test [8] and in test [4] was “inactive” throughout. Also, the Potency entry in [5] was “inactive”.
In the case of `CN(C)C(=S)SSC(=S)N(C)C`, the Potency in test [6] is 85.9 nM (active) and 27.5 nM (active) and 188 nM (active); in test [7], 27.2 µM (active) and 24.5 µM (active); in test [8] it was 33.9 µM (active) and 433 nM (active) and 422 nM (active); in [3] it was 85.1 nM (active) and 344 nM (active) and 266 nM (active); in [4], 5.49 µM (active) and 9.52 µM (active). For the same compound, the Potency result in test [2] was “inactive”.
